Laboratory results from the supplement of paper PMC11732987, “Enantioselective OTUD7B fragment discovery through chemoproteomics screening and high-throughput optimisation” (Communications Chemistry, 2025).

Legend:
Experiment in all cases: log2 ratio of Biotin-Ahx-Ub-VS probe labelling (fragment/DMSO); higher = less target engagement (more negative = stronger competition), active = hit call of the paper (q ≤ 0.05, log2 ratio ≤ -1)
Conditions in all cases: compound concentration: 200 uM; treatment time: 3 h
USP19 = biological target: T1, USP19 (UniProt O94966)
T1 sequence (whole entry): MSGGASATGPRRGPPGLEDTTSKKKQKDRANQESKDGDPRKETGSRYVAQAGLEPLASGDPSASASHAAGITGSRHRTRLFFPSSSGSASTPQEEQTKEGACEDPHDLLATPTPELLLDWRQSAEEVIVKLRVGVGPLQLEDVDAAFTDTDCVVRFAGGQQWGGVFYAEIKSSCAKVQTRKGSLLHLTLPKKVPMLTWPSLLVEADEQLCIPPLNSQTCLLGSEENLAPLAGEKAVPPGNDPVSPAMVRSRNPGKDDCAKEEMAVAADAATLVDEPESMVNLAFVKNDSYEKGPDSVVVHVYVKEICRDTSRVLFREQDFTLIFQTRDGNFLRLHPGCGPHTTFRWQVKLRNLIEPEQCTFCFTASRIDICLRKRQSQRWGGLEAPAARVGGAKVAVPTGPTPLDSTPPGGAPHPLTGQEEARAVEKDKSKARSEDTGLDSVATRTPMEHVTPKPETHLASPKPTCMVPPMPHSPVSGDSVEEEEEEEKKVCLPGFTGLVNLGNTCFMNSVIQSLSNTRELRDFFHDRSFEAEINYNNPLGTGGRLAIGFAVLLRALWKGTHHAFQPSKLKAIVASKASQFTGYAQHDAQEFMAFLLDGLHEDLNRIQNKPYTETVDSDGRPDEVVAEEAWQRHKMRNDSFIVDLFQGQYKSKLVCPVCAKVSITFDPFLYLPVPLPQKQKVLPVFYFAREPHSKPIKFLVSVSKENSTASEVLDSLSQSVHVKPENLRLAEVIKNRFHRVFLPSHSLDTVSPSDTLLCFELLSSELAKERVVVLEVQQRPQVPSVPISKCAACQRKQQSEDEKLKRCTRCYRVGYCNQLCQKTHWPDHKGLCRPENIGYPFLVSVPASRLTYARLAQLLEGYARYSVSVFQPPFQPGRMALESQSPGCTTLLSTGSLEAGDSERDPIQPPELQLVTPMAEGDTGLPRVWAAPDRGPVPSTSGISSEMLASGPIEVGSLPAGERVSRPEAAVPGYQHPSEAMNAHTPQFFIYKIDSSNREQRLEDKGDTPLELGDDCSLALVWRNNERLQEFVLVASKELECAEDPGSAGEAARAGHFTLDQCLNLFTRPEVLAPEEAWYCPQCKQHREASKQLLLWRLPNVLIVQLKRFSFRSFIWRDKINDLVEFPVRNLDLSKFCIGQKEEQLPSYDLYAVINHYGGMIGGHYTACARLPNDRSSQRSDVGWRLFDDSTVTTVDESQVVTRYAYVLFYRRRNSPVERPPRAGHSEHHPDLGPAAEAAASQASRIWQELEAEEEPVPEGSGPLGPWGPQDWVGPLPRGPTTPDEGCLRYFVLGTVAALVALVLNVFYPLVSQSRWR
Procedure, shortened: (§1)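 Labelling with Biotin-Ahx-Ub-VS (0.5 µM final, 1 h) followed a 3 h triplicate treatment of HEK293T lysate (495 µg per sample, Tris/CHAPS/IGEPAL buffer with protease inhibitors) with fragment at 200 µM or vehicle. Labelled DUBs were NeutrAvidin-enriched, digested with LysC and trypsin, and run by diaPASEF LC-MS/MS. The values, average log2 fragment/vehicle ratios by unpaired t-test, come from global-median-normalised Spectronaut label-free quantities. Proteins with ≥2 unique peptides were used.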

USP24 = USP24 (UniProt Q9UPU5)
Procedure, shortened: as §1

USP25 = biological target: T2, USP25 (UniProt Q9UHP3)
T2 sequence (whole entry): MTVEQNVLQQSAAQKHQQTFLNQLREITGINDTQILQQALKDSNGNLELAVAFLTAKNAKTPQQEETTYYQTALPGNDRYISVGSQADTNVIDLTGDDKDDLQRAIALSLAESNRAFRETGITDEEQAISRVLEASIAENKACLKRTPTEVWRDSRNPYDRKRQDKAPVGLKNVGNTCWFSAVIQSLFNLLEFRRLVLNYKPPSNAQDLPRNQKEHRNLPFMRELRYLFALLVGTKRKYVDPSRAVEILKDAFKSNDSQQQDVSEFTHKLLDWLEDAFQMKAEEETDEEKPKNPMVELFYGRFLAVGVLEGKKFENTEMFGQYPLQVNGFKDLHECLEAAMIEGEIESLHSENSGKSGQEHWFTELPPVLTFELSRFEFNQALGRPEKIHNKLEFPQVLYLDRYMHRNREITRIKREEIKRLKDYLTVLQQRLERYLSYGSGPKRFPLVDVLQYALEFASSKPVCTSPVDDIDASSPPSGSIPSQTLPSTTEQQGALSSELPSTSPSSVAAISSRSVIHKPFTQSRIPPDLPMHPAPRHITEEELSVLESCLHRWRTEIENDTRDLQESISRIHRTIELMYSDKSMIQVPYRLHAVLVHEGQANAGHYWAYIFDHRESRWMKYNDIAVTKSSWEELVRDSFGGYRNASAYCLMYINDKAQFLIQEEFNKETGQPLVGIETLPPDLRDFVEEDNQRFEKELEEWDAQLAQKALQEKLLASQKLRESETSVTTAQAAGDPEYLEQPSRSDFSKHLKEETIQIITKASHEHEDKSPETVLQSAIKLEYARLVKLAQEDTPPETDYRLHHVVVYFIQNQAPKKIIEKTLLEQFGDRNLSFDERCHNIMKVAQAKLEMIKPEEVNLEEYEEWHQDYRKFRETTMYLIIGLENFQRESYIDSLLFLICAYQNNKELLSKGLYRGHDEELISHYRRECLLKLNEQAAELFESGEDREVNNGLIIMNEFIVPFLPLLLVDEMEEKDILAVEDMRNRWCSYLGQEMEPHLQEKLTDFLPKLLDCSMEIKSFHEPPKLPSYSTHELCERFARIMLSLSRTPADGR
Procedure, shortened: as §1

USP28 = biological target: T3, USP28 (UniProt Q96RU2)
T3 sequence (whole entry): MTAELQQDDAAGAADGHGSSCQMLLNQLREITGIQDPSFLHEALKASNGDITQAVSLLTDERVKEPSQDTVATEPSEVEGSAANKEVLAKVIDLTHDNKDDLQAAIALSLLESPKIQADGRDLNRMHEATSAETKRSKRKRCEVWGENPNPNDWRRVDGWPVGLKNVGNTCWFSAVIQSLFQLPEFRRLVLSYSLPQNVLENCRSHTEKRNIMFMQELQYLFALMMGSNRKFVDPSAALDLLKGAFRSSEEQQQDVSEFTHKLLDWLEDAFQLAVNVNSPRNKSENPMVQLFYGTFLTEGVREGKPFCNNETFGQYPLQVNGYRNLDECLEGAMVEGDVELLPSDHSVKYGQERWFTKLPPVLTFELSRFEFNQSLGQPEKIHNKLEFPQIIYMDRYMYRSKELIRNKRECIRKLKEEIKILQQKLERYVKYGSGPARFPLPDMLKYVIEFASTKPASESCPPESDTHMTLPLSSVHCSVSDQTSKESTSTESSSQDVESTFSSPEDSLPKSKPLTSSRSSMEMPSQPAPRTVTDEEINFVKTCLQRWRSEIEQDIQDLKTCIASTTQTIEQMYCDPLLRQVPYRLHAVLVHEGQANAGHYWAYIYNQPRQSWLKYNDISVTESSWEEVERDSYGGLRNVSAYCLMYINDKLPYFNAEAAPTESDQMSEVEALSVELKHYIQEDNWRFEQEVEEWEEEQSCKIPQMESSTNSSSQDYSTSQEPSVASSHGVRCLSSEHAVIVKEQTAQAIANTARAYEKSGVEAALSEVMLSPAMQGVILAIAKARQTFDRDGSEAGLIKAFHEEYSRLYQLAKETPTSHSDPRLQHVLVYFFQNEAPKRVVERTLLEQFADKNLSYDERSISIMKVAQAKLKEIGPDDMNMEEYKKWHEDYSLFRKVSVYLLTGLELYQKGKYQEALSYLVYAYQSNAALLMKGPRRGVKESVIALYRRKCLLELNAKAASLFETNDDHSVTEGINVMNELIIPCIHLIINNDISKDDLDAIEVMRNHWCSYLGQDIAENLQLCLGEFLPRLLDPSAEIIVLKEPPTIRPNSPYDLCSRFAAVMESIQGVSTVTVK
Procedure, shortened: as §1

Measured: log2 ratio of Biotin-Ahx-Ub-VS probe labelling

Sequence of USP24 (Q9UPU5 whole entry): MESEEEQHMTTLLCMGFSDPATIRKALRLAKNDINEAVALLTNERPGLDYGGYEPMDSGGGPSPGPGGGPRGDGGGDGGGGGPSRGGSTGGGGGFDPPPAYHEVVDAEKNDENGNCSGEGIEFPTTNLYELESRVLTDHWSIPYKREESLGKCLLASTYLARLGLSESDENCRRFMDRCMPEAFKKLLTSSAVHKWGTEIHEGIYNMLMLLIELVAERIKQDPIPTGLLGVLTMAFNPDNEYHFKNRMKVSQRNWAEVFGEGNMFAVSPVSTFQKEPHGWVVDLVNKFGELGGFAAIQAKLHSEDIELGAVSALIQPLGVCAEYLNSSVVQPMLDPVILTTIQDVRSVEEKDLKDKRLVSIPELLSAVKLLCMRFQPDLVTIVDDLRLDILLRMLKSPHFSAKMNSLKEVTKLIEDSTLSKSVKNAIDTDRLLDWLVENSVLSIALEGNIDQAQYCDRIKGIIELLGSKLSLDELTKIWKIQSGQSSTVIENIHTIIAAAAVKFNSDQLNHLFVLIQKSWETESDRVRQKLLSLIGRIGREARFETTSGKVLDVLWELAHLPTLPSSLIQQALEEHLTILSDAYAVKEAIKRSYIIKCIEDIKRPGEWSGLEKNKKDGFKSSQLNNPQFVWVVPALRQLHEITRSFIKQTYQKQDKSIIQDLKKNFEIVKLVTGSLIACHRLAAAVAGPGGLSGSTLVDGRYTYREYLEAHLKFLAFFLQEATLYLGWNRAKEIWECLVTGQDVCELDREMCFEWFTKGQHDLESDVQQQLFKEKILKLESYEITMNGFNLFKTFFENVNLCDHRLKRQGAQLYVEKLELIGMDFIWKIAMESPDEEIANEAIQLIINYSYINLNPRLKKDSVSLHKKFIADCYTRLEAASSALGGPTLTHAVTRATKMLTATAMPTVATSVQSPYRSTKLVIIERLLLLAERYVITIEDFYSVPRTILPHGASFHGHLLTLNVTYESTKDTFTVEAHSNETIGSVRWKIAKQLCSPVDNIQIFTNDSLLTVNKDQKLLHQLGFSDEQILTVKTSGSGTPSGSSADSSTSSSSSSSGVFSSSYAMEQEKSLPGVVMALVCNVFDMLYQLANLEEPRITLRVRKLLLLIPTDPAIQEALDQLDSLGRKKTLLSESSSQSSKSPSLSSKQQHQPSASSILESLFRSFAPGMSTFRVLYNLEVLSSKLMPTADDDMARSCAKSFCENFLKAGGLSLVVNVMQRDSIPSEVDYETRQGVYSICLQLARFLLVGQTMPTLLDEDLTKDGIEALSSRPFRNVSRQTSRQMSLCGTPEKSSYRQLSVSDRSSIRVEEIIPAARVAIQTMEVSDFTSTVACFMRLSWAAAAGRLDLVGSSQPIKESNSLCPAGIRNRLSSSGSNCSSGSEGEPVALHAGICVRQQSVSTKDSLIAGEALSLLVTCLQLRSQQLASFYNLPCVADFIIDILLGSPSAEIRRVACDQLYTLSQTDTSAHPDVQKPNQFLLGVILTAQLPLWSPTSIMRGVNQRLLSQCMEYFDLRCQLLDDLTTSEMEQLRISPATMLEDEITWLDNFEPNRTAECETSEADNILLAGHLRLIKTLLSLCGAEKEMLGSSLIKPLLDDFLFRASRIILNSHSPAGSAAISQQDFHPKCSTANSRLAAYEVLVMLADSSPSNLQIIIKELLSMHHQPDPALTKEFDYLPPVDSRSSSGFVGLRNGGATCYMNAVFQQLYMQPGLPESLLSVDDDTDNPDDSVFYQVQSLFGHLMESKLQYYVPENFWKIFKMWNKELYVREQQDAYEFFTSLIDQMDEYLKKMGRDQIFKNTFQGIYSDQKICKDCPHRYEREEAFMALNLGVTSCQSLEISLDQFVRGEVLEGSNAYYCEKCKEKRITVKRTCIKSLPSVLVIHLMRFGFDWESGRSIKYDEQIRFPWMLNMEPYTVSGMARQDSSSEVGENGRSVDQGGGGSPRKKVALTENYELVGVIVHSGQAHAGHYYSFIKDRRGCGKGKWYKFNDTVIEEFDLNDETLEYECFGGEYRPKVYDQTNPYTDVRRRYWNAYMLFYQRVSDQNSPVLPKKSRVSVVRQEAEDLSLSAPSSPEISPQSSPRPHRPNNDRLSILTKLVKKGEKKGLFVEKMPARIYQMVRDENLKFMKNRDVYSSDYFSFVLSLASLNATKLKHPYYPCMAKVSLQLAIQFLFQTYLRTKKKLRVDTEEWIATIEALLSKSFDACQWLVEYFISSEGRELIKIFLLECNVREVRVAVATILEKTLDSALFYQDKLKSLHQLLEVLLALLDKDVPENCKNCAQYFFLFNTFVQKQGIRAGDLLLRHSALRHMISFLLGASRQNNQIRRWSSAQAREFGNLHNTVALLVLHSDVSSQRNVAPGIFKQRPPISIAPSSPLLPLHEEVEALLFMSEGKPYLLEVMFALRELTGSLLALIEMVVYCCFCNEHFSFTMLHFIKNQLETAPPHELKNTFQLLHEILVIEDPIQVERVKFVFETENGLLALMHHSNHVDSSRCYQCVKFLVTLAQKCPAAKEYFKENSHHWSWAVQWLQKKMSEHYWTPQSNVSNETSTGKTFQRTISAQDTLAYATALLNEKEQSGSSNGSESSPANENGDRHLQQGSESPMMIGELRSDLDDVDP

O=C(CCl)NCCc1cccc2ccccc12
inactive: USP19 0.0202 | USP24 -0.0928 | USP25 -0.0781 | USP28 -0.212
